Inconclusive results are not listed. The source made the active and inactive calls. The call rests on the fitted dose curve. Square brackets hold non-standard residues; d marks the D form. Peptide text beside a SMILES is read from it. ξ: configuration not given here. d(hArg(Et2)) = CCN=C(NCC)NCCCC[C@@H](N)C(=O)O; hArg(Et2) = CCN=C(NCC)NCCCC[C@H](N)C(=O)O; Phe(4-Cl) = N[C@@H](Cc1ccc(Cl)cc1)C(=O)O; ξ2Nal = NC(Cc1ccc2ccccc2c1)C(=O)O; 3Pal = N[C@@H](Cc1cccnc1)C(=O)O; ξP = O=C(O)C1CCCN1
assay: VSVG counterscreen qHTS to identify inhibitors of SARS-CoV-2 cell entry (AID 1645847); details: VSV-G pseudotyped particle entry, luciferase; series mostly up to 57.2 µM; further: nearly all actives have a fitted effect of over 65% in size
From the text: Assay Provider: Wei Zheng, Ph.D.
National Center for Advancing Translational Sciences, National Institute of Health, Rockville, MD.
SARS-CoV-2 spike protein, within the viral envelope, mediates viral attachment and infection of host cells. The SARS-CoV-2 spike protein specifically binds to the host receptor ACE2 (Angiotensin-converting enzyme 2). This interaction promotes endocytosis of the viral particle, additional events lead to viral-host cell membrane fusion and release of the viral contents, allowing viral replication.
While SARS-CoV-2 requires BSL-3 facilities for live virus work, pseudotyped partices (PP) that incorporate SARS-CoV-2 spike proteins without replication elements could facilitate studies on viral entry mechanisms in a BSL-2 setting. This PP cell entry assay could also enable screening of small molecule compound libraries in BSL-2 setting to identify inhibitors of SARS-CoV-2 cell entry.
SEQUENCE No. (e.g., 1, 2, 3, etc.); […] (e.g., Cells, Incubation, Reagent, etc.); VALUE and DESCRIPTION.
1. Cells. Seed 1500 HEK293-ACE2 cells (Expi293F with stable expression of human ACE2) in 2 microL/well media (DMEM, 10% FBS, 1x L-glutamine, 1x Pen/Strep, 1 ug/ml puromycin) in white 1536-well assay plates (Greiner #782073).
2. Incubation. Incubate at 37 degrees C with 5% CO2 overnight (~16 h).
3. Compound. Dispense 23 nL/well compounds in DMSO via pin transfer.
4. Incubation. Incubate for 1 h at 37C 5% CO2.
5. Reagent. Dispense 2 microL/well of vesicular stomatitis virus G glycoprotein (VSV-G) pseudotyped particles (PP). [a] PPs are produced with murine leukemia virus pseudo-typing.
6. Centrifugation. […]
7. Incubation. Incubate at for 48 h at 37C 5% CO2
8. Centrifugation. Remove supernatant with gentle centrifugation using a Blue Washer (BlueCat Bio).
9. Reagent. Dispense 4 microL/well of Bright-Glo Luciferase detection reagent (Promega #E2620).
10. Incubation. Incubate for 5 min at room temperature.
11. Detection. Read luminescence signal (ViewLux plate reader, PerkinElmer). Data was normalized with wells containing VSV-G PP as 100%, and wells containing bald PP (no fusion protein) as 0%.
Potency means the concentration at half of the fitted maximal effect.

SMILES	Potency
O=C1[C@@H]2[C@H]3CC[C@H](C3)[C@@H]2C(=O)N1C[C@@H]1CCCC[C@H]1CN1CCN(c2nsc3ccccc23)CC1	3040 nM (active)
CN(C)CCCOc1ccc(-c2ccc3ncc4c(c3c2)n(C2CCOCC2)c(=O)n4C)cn1	2350 nM (active)
CC[C@]1(O)CC2CN(CCc3c([nH]c4ccccc34)[C@@](C(=O)OC)(c3cc4c(cc3OC)N(C)[C@H]3[C@@](O)(C(=O)OC)[C@H](OC(C)=O)[C@]5(CC)C=CCN6CC[C@]43[C@@H]65)C2)C1 (stereo not given in full)	38.3 nM (active)
Cc1c[nH]c2ncnc(N3CCC(CN)(C(=O)Nc4cccc(OC(=O)N(C)C)c4)CC3)c12	inactive
Cc1cnc(Nc2ccc(F)cc2Cl)nc1-c1c[nH]c(C(=O)NC(CO)c2cccc(Cl)c2)c1 (stereo not given)	1920 nM (active)
CC(C)c1nc(CN(C)C(=O)N[C@@H](CCN2CCOCC2)C(=O)N[C@H](CC[C@H](Cc2ccccc2)NC(=O)OCc2cncs2)Cc2ccccc2)cs1	21500 nM (active)
NCCNc1ccc(NCCN)c2c1C(=O)c1ccncc1C2=O	3040 nM (active)
CC(C)OC(=O)CCC/C=C\C[C@@H]1[C@@H](/C=C/[C@@H](O)COc2cccc(C(F)(F)F)c2)[C@H](O)C[C@@H]1O	10800 nM (active)
O=C1NC(=O)C(c2cnc3ccccn23)=C1c1cn2c3c(cc(F)cc13)CN(C(=O)N1CCCCC1)CC2	152 nM (active)
COc1ccc(N(C)c2nc(C)nc3ccccc23)cc1	4820 nM (active)
O1[As]2O[As]1O2	15200 nM (active)
COc1ccc(C(=O)C2CCN(CC(=O)N(Cc3nc4c(c(=O)[nH]3)COCC4)CC3CC3)CC2)cc1	8570 nM (active)
Nc1ccn([C@@H]2C(F)=C(CO)[C@@H](O)[C@H]2O)c(=O)n1	3040 nM (active)
CS(=O)(=O)c1ccc(-c2cnc(NCc3ccco3)n3cnnc23)cc1	inactive
Cc1c(-c2ccc(-c3ccccc3F)cc2)nc2ccc(F)cc2c1C(=O)O	136 nM (active)
CCN(CCCOc1ccc2c(Nc3cc(CC(=O)Nc4cccc(F)c4)[nH]n3)ncnc2c1)CCOP(=O)(O)O	76.4 nM (active)
Cn1cc(C2=C(c3cn(C)c4cc([N+](=O)[O-])ccc34)C(=O)NC2=O)c2ccccc21	1080 nM (active)
COc1cc([C@@H]2c3cc4c(cc3[C@@H](O[C@@H]3O[C@@H]5CO[C@@H](C)O[C@H]5[C@H](O)[C@H]3O)[C@H]3COC(=O)[C@H]23)OCO4)cc(OC)c1OP(=O)(O)O	482 nM (active)
O=C(O)c1ccc(-c2c[nH]c3ncc(-c4ccccc4)cc23)cc1C1CCCC1	541 nM (active)
O=C(/C=C\n1cnc(-c2cc(C(F)(F)F)cc(C(F)(F)F)c2)n1)NNc1cnccn1	1710 nM (active)

SMILES	Potency
C=C(NC(=O)C(=C)NC(=O)c1csc(C2=N[C@H]3c4csc(n4)[C@H]4NC(=O)c5csc(n5)[C@H]([C@@](C)(O)[C@@H](C)O)NC(=O)[C@H]5CSC(=N5)C(=CC)NC(=O)[C@H]([C@@H](C)O)NC(=O)c5csc(n5)[C@]3(CC2)NC(=O)[C@H](C)NC(=O)C(=C)NC(=O)[C@H](C)NC(=O)[C@H](C(C)CC)N[C@@H]2C=Cc3c([C@H](C)O)cc(nc3[C@H]2O)C(=O)O[C@@H]4C)n1)C(N)=O (stereo not given in full)	1710 nM (active)
C[C@H]1COCCN1c1cc(C2(S(=O)(=O)C3CC3)CC2)nc(-c2ccc(NC(=S)NCCO)cc2)n1	304 nM (active)
C=C1C[C@@H]2CC[C@@]34C[C@H]5O[C@H]6[C@@H](O3)[C@H]3O[C@H](CC[C@@H]3O[C@H]6[C@H]5O4)CC(=O)C[C@@H]3[C@@H](OC)[C@@H](C[C@H](O)CN)O[C@H]3C[C@H]3O[C@@H](CC[C@@H]1O2)C[C@@H](C)C3=C	111 nM (active)
COc1cc([C@@H]2c3cc4c(cc3C(O[C@@H]3O[C@@H]5CO[C@@H](c6cccs6)OC5[C@H](O)[C@H]3O)C3COC(=O)[C@@H]32)OCO4)cc(OC)c1O (stereo not given in full)	42.9 nM (active)
CC(C)(C)NCC(O)COc1ccccc1C1CCCC1 (stereo not given)	12100 nM (active)
CO[C@@H]1[C@@H](O)[C@H](O)[C@@H](n2c3c(Cl)cccc3c3c4c(c5c6cccc(Cl)c6[nH]c5c32)C(=O)NC4=O)O[C@H]1CO	857 nM (active)
NC(=O)c1ccccc1Nc1ccnc(Nc2cccc(O)c2)n1	7640 nM (active)
C=C1C/C(=C\C=C2/CCC[C@]3(C)[C@@H]([C@H](C)/C=C/C(C)C(C)C)CC[C@@H]23)[C@@H](O)C[C@@H]1O (stereo not given in full)	429 nM (active)
Cc1c(N)nc([C@H](CC(N)=O)NC[C@@H](N)C(N)=O)nc1C(=O)N[C@H](C(=O)N[C@@H](C)[C@H](O)[C@@H](C)C(=O)N[C@@H](C(=O)NCCc1nc(-c2nc(C(=O)NCCC[S+](C)C)cs2)cs1)[C@@H](C)O)C(O[C@H]1O[C@H](CO)[C@H](O)[C@@H](O)[C@H]1O[C@H]1O[C@H](CO)[C@@H](O)[C@H](OC(N)=O)[C@@H]1O)c1cnc[nH]1 (stereo not given in full)	34.1 nM (active)
CC(C)OC(=O)[C@H](C)N[P@](=O)(CO[C@H](C)Cn1cnc2c(N)ncnc21)Oc1ccccc1	9.6 nM (active)
N#Cc1cccnc1N1CCN(C(=O)c2cccc(Cc3n[nH]c(=O)c4ccccc34)c2)CC1	60.7 nM (active)
CCc1cnn2c(NCc3ccc[n+]([O-])c3)cc(N3CCCC[C@H]3CCO)nc12	34.1 nM (active)
Cc1nnc(C[C@@H]2C=C(c3ccc(Cl)cc3)c3ccccc3-n3c(C)nnc32)o1	9610 nM (active)
CS[C@H]1SC[C@@H]2C(=O)N(C)[C@H](C(C)C)C(=O)OC[C@H](NC(=O)c3cnc4ccccc4n3)C(=O)N[C@H](C)C(=O)N(C)[C@H]1C(=O)N(C)[C@H](C(C)C)C(=O)OC[C@H](NC(=O)c1cnc3ccccc3n1)C(=O)N[C@H](C)C(=O)N2C	7.6 nM (active)
COc1ccc(-c2ccc3c(N4CCOC[C@@H]4C)nc(N4CCOC[C@@H]4C)nc3n2)cc1CO	429 nM (active)
CCNC(=NCCCC[C@H](NC(=O)[C@H](CC(C)C)NC(=O)[C@@H](CCCCN=C(NCC)NCC)NC(=O)[C@@H](Cc1ccc(O)cc1)NC(=O)[C@@H](CO)NC(=O)[C@H](Cc1cccnc1)NC(=O)[C@H](Cc1ccc(Cl)cc1)NC(=O)C(Cc1ccc2ccccc2c1)NC(C)=O)C(=O)N1CCCC1C(=O)N[C@H](C)C(N)=O)NCC (stereo not given in full) (Ac-[ξ2Nal][Phe(4-Cl)][3Pal][dS][dY][d(hArg(Et2))]L[hArg(Et2)][ξP][dA]-NH2)	857 nM (active)
C=C1CC[C@H](O)C/C1=C\C=C1/CCC[C@]2(C)[C@@H]([C@H](C)CCCC(C)C)CC[C@@H]12	24100 nM (active)
Cc1c(N)nc(C(CC(N)=O)NCC(N)C(N)=O)nc1C(=O)NC(C(=O)NC(C)C(O)C(C)C(=O)NC(C(=O)NCCc1nc(-c2nc(C(=O)NCCCN[C@@H](C)c3ccccc3)cs2)cs1)C(C)O)C(O[C@@H]1O[C@@H](CO)[C@@H](O)[C@H](O)[C@@H]1O[C@H]1O[C@H](CO)[C@@H](O)[C@H](OC(N)=O)[C@@H]1O)c1cnc[nH]1 (stereo not given in full)	27.1 nM (active)
CC/C(=C(/c1ccc(O)cc1)c1ccc(OCCNC)cc1)c1ccccc1	24100 nM (active)
C=CC(=O)N1CC[C@@H](Oc2nc(Nc3ccc(N4CCC(N5CCN(C)CC5)CC4)cc3)c(C(N)=O)nc2CC)C1	5270 nM (active)
